# The full ranking holds about 33,000 sequences; the median of “E-score (-0.5 to 0.5)” is about -0.015, and the highest 2% start at about 0.3. The sample holds the highest values, similar sequences and a random draw of the others, so the mix is not that of the screen.
# Target: T1, Abf1 (UniProt P14164)
# T1 sequence: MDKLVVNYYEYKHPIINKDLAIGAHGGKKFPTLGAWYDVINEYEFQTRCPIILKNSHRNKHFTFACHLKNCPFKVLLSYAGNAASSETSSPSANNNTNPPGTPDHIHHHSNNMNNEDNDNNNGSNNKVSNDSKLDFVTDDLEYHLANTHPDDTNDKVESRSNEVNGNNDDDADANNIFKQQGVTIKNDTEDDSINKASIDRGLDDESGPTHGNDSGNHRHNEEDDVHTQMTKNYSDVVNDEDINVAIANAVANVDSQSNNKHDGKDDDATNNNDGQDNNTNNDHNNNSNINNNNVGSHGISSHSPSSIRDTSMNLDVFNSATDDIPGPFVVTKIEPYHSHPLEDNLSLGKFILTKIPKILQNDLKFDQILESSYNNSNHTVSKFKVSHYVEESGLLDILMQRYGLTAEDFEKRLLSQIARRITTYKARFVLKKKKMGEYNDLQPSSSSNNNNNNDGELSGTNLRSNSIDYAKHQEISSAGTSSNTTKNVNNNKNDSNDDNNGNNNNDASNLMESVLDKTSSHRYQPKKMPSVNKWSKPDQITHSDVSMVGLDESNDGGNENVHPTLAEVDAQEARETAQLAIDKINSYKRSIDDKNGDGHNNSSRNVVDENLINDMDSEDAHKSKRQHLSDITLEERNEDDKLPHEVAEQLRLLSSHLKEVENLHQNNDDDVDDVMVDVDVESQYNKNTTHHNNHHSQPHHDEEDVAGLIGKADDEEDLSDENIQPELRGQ
# Experiment: PBM E-score (8-mer binding enrichment) (E-score (-0.5 to 0.5)); higher = stronger / more preferred TF binding
# Conditions: protein concentration: 200 nM; construct: GST-full length
# Protocol: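 Universal 'all 10-mer' protein binding microarrays (Agilent AMADID 015681) probed with GST-tagged S. cerevisiae TFs (full-length or DBD) made by in vitro transcription/translation (PURExpress), about 100-200 nM. Bound TF was detected with fluorescent anti-GST. Each ungapped 8-mer (which stands for itself and its reverse complement) is scored by the PBM enrichment score (E-score), a modified Wilcoxon-Mann-Whitney statistic from -0.5 to +0.5, computed with the Universal PBM Analysis Suite. Scale: above 0.35 generally sequence-specific binding.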
row,Sequence,PBM E-score
1,GTAAAGAA,0.113
2,GGTTTTCA,0.167
3,GCGAAAGA,-0.024
4,CTATACGC,-0.0573
5,TCGTGTCA,0.326
6,AACGACGT,0.19
7,GCCACTTA,-0.0218
8,TAATCGGA,0.0729
9,GAAATGAC,0.312
10,CCACGCGG,-0.0923
11,ACACGATA,0.295
12,CTGTGCAA,0.0274
13,GGTCGACA,-0.106
14,GACACGAA,0.172
15,ATTGACGG,0.211
16,CGATTGGA,-0.00974
17,CCAGCCAC,-0.0544
18,AAATAATT,0.212
19,AATCATCA,0.317
20,CGCTCTAA,0.108
21,GACGATAC,0.278
22,ATCATCGA,0.175
23,GTATATCA,0.386

row,Sequence,PBM E-score
1,ACATCTGA,-0.0545
2,ATTATCAA,0.193
3,AGGGACCG,-0.0817
4,GGTCATAC,-0.0499
5,CGTAGAAA,0.318
6,GACACGGA,0.167
7,CATTGGTC,-0.0867
8,AACAGAGC,-0.0439
9,GATTGTCA,0.268
10,CCCCCAGA,-0.326
11,AGGTACGA,0.0832
12,GATGATAC,0.297
13,ACAGGTAC,-0.146
14,AACGGACC,-0.168
15,GCTTACGA,-0.071
16,AAGTGACT,0.328
17,CGACGGTA,0.322
18,AGTATTGA,0.0838
19,TATCATGA,0.306
20,TGATCACA,0.292
21,GGCGGAGA,-0.00874
22,CATCATGG,0.101
23,CTGGGTAA,-0.0825

row,Sequence,PBM E-score
1,CACGGTGC,0.0971
2,ATTTATTG,0.0665
3,CGTGACAA,0.375
4,TCATTCGA,0.129
5,ACGAAACT,0.336
6,ACCGTAAG,0.226
7,CGTACATC,0.134
8,TCGTGCAA,0.361
9,AACAGCTG,-0.0093
10,CTCGTACA,0.342
11,ATGATAGA,0.103
12,GCAAAAAC,0.0419
13,GTGCCTTA,0.0147
14,ATAAACGG,0.273
15,TCGTCGCA,0.322
16,AGGTGACC,0.14
17,CGCGCAGA,0.103
18,CACTTCAG,0.0421
19,GTCCTCAC,0.0512
20,CGTGTGAC,0.11
21,AAATCGTC,0.347
22,GCGAATGA,0.173
23,GTGATCTA,0.407

row,Sequence,PBM E-score
1,CGCCGTAA,0.0647
2,GAGATCGC,0.164
3,GTTCACTA,0.115
4,AGTCACTA,0.315
5,AAATCACG,0.284
6,ACTTACGC,-0.0756
7,AGGACGAA,0.147
8,TCCTACGA,0.347
9,TCATACGA,0.328
10,AAACTCGC,-0.0402
11,CTCGTACC,0.184
12,CTAAATTA,0.0644
13,AGCACACC,-0.13
14,ACGTAAAA,0.317
15,CGAGTTAG,0.148
16,ATTTTTTA,0.193
17,CTGACATA,0.0493
18,TAGTGTCA,0.117
19,TGATAAAA,0.337
20,ATTGCGTG,-0.126
21,AGCATCAT,0.0136
22,AGTGTAAA,-0.00367
23,TAGGCCGA,-0.106

row,Sequence,PBM E-score
1,ATGACATG,0.358
2,ACCTCTGG,-0.129
3,CGGGATGA,0.0791
4,ATGATTGA,0.346
5,CTTCACGA,0.2
6,ATACGATG,0.261
7,CTGACACC,-0.0573
8,CTAAGTGA,0.327
9,AGTCCCCG,-0.265
10,AACGTGAA,0.057
11,GGACCCCC,-0.249
12,ACATTGAG,-0.169
13,ACACGACT,0.0619
14,CCGATACG,0.121
15,ATCCCTGA,-0.0627
16,ATGAAGAG,0.0548
17,AATTGACT,-0.00646
18,GTTAGCGA,0.32
19,CGGCCCGC,-0.121

# Reference: the supplement of paper PMC3334620
